# Measurements taken from PubChem BioAssay AID1851 (National Center for Advancing Translational Sciences (NCATS), 2009).
# In all, about 16,000 compounds went through this assay and about 5,100 (32%) were called active. Inconclusive results (about 25%) are left out. Calls come from the whole dose curve; as a rule, active = well fitted curve in the direction sought with a large enough effect; inconclusive = small, poorly fitted or top-dose-only effect, or effect the other way; inactive = no such curve, though single readings can be large or run the other way. The list shows a part of the results.
# Target: Cytochrome P450 3A4 (Homo sapiens) (UniProt P08684)
# Sequence (P08684 whole entry, looked up): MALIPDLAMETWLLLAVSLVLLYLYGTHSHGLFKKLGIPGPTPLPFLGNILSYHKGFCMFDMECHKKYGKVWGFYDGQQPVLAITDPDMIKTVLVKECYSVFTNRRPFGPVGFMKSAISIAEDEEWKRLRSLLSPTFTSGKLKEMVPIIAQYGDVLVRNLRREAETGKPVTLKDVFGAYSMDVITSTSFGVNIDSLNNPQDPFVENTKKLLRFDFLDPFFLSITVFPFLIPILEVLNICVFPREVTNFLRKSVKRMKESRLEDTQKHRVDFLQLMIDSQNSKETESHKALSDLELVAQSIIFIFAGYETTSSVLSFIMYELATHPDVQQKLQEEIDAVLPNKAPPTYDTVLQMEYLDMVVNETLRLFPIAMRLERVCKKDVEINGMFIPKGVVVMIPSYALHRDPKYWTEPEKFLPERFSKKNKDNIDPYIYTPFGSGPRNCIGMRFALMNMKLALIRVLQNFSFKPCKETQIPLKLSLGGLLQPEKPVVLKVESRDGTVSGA
# Test: Cytochrome panel assay with activity outcomes
# Settings: recombinant CYP, pro-luciferin dealkylation, luminescence, p450-cyp3a4; series mostly up to 57.1 µM
# % is set by controls: 0 for no effect and ±100 for the full control effect.
Structure (SMILES),"activity, negative = inhibition",AC50
O=c1ccc(-c2ccccc2)n[nH]1,-16.6% [at 11.4 µM] (inactive),
O=C1CC[C@H](N2C(=O)c3ccccc3C2=O)C(=O)N1,,inactive
CN(C)c1ccc(-c2ccc3ncnc(NCc4ccccc4)c3c2)cc1,,2.51 µM (active)
O=C(CN(Cc1ccco1)C(=O)c1cccc(Cl)c1)Nc1c(Cl)cc(Cl)cc1Cl,,11.2 µM (active)
Cc1cc(O)c(C(C)C)cc1N=Cc1ccccc1O,,3.16 µM (active)
O=C(Nc1cccnc1)C1COc2ccccc2O1 (stereo unspecified),,inactive
CC(=O)/C=C/c1ccc2ccccc2n1,,inactive
C/C(=N\OC(=O)c1ccccc1)c1cc(-c2ccc(Cl)cc2)no1,,inactive
O=C(c1cnc(N2CCN(c3ncccn3)CC2)c2ccccc12)N1CCN(c2ccccn2)CC1,-7.43% [at 11.4 µM] (inactive),
Cc1cccc(CNc2cc(-c3ccc(N(C)C)cc3)ncn2)c1,,6.31 µM (active)
COc1cc(/C=C(\C#N)c2nc3c(s2)CC(C)CC3)ccc1O (stereo unspecified),,25.1 µM (active)
CCCCOc1ccc(C(=O)NCc2ccco2)cc1,,inactive
CCCCC(=O)NCCc1c(Cc2ccccc2)[nH]c2ccccc12,,0.794 µM (active)
CSc1nc(NC2CCCC2)c([N+](=O)[O-])c(NC2CCCC2)n1,,inactive
CCOC(=O)C1=C(C)NC(C)=C(C(=O)OCC)C1c1sccc1C,,11.2 µM (active)
COc1ccc(-n2ccnc2SCC(=O)Nc2ccc(OC)cc2OC)cc1,,3.98 µM (active)
COc1cc(Cl)c(C)cc1NC(=O)CNC(=O)Cn1cnc2ccccc2c1=O,,inactive
C[C@@](N)(C(=O)O)c1ccc(S(=O)(=O)O)cc1,,inactive
NS(=O)(=O)c1cc(C(=O)O)c(Cl)c([N+](=O)[O-])c1Cl,-5.24% [at 11.4 µM] (inactive),
CO[C@@H]1COC(=O)CCC[C@@H](C)[C@H](OC)COC(=O)CCC[C@H]1C,-19.8% [at 11.4 µM] (inactive),
Cn1sc(NC(=O)c2ccccc2)nc1=O,,inactive
Cc1nc2ccccc2nc(C)c1=NO,,inactive
c1ccc(CNc2nc(-c3ccoc3)nc3ccccc23)cc1,,12.6 µM (active)
CCCCN1C(=O)NC(NC(=O)c2ccco2)(C(F)(F)F)C1=O (stereo unspecified),2.31% [at 2.29 µM] (inactive),

Structure (SMILES),"activity, negative = inhibition",AC50
O=C(Nc1cccc(F)c1)N1CCCC2(CCN(C(=O)c3cnccn3)CC2)C1,,12.6 µM (active)
CC(=O)Nc1nnc(S(N)(=O)=O)s1,,inactive
O=C(O)C[C@@H](C(=O)O)c1ccccc1[N+](=O)[O-],0.874% [at 11.4 µM] (inactive),
c1ccc(CN2CC[C@@H](CNc3ncnc4ccccc34)C2)cc1,-19.3% [at 11.4 µM] (inactive),
COc1cccc(NC(=O)CSc2nnc(CN3CCOCC3)n2C)c1,,inactive
Cc1nc(S(=O)(=O)NC2CCCCC2)c(C#N)c(C)c1Cl,,7.94 µM (active)
COc1ccc(-c2cc(C(F)(F)F)nc(N3CCN(C)CC3)n2)cc1OC,,inactive
Cc1nc(N/N=C/c2ccccc2)nc(N(C)c2ccccc2)c1[N+](=O)[O-],,7.08 µM (active)
CCc1cccc2c(-c3ccccc3)c3c(nc12)OCC3,,inactive
CC(/C=C1\N=C(SCc2ccccc2Cl)SC1=O)=C\c1ccccc1,,14.1 µM (active)
Cc1cc(C)cc(Oc2nn[nH]n2)c1,,inactive
O=C(NNc1cccc(Cl)n1)Nc1ccccc1Cl,,12.6 µM (active)
COc1ccccc1CNc1cc(-c2ccccc2OC)ncn1,,15.8 µM (active)
O=C1c2ccccc2C(=O)N1CCSC(=S)N1CCOCC1,,inactive
COc1ccc(/C=N/NC(=O)c2ccn[nH]2)cc1COc1ccc(Cl)cc1,-16.8% [at 2.29 µM] (inactive),
COc1ccccc1OCCCCCc1c(C)n[nH]c1C,,inactive
COCCNC(=O)CCn1c(=O)oc2ccccc21,,inactive
CCn1c(SCC(=O)OC)nc2sc3c(c2c1=O)CCC3,,inactive
CCC(C)N1C(=O)C2C(C(=O)Nc3cccc(OC)c3)C3C=CC2(O3)C1C(=O)NC1CCCCC1C (stereo unspecified),,15.8 µM (active)
CC(C)(Oc1ccc(Cl)cc1)C(=O)Nc1ccncc1,,0.794 µM (active)
CCOc1cc(C#N)c(NC(=O)c2cccnc2)cc1OCC,,12.6 µM (active)
O=C(CCl)Nc1ccc(Oc2cnc3ccccc3n2)cc1,,14.1 µM (active)
Nc1nc(NCc2ccccc2)nc(Nc2cccc(F)c2)c1[N+](=O)[O-],,inactive
COc1ccc(-c2cnnc(CCCn3ccnc3-c3ccccc3)n2)cc1,,6.31 µM (active)

Structure (SMILES),"activity, negative = inhibition",AC50
C[C@H]1[C@@H](O)[C@@H](C)\C=C/C=C\C=C/C=C\C=C/C=C\C=C/[C@@H](O[C@H]2O[C@@H](C)[C@@H](O)[C@@H](N)[C@@H]2O)C[C@@H]2O[C@](O)(C[C@@H](O)C[C@@H](O)[C@@H](O)CC[C@@H](O)C[C@@H](O)CC(=O)O[C@H]1C)C[C@@H](O)[C@H]2C(=O)O (stereo in doubt),12.7% [at 25.6 µM] (inactive),
CCNc1ncc2nc(-c3cn(C)c4ccccc34)c(=O)n(Cc3ccc(F)cc3)c2n1,,15.8 µM (active)
O=C(c1cccc(F)c1)N1CCC[C@@]2(CCN(c3cccc(-c4ccccc4)c3)C2)C1,,7.94 µM (active)
O=C1C2=CC[C@@H]3C(=O)N(c4ccc(F)cc4F)C(=O)[C@H]3[C@H]2[C@H](O)[C@H]2O[C@H]12,-21.3% [at 11.4 µM] (inactive),
COc1cccc(-c2nc(NCCc3c[nH]c4ccc(OC)cc34)c3ccccc3n2)c1,,2 µM (active)
Nc1ccc(S(=O)(=O)NC(=O)c2ccccc2)cc1,,inactive
Cc1ccc(C(=O)N(CN2CCCC2=O)c2ccccc2)cc1C,,12.6 µM (active)
Clc1cccc(N/N=C/c2ccc(N3CCOCC3)cc2)c1,-10.2% [at 2.29 µM] (inactive),
Cc1[nH]n(-c2ccc(S(=O)(=O)O)cc2)c(=O)c1N=Nc1ccccc1,1.46% [at 11.4 µM] (inactive),
CCOC(=O)c1ccc(NC(=O)C2CCCO2)cc1 (stereo unspecified),-7.73% [at 11.4 µM] (inactive),
CCCCC(=O)Nc1cc(OCC)c(NC(=O)c2ccccc2[N+](=O)[O-])cc1OCC,,7.08 µM (active)
COCCNC(=O)[C@H](C)[C@@H]1C[C@@]1(C)[C@@H](NC(=O)OCc1ccccc1)c1ccccc1,,7.94 µM (active)
CC(=O)Nc1nonc1NC(=O)c1ccc(C(C)(C)C)cc1,-6.73% [at 11.4 µM] (inactive),
COc1ccccc1C(=O)N/C(=C/c1ccc(Br)cc1)C(=O)NCC(=O)O,,8.91 µM (active)
COCCCNC(=O)/C=C/c1cccc(Cl)c1,,inactive
COc1ncc2nc(-c3cccs3)c(=O)n(CCC#N)c2n1,,10 µM (active)
Cc1ccc(C)c(NC(=O)C2(C)CC3c4ccccc4C2c2ccccc23)c1 (stereo unspecified),,2.24 µM (active)
c1coc(CN2CCN(C(c3cccs3)c3nnnn3C3CCCC3)CC2)c1 (stereo unspecified),,14.1 µM (active)
O[C@@H](c1cc(C(F)(F)F)nc2c(Cl)cc(Cl)cc12)[C@@H]1CCCCN1,-21% [at 11.4 µM] (inactive),
Cc1cc(Cl)ccc1OCC(=O)Nc1nc(N)nc(N)n1,-4.83% [at 11.4 µM] (inactive),
CN(C)CCCN1c2ccccc2Sc2ccc3ccccc3c21,-13.6% [at 11.4 µM] (inactive),
CSc1nc(C)c(CCOC(=O)c2ccccc2)c(=O)[nH]1,,inactive
O=[N+]([O-])c1ccc(Cl)c(/C=N/N2CCN(Cc3ccccc3Cl)CC2)c1,,inactive
CCC1C(=O)N=C(SCC(=O)Nc2ccc(C(=O)OC)cc2)NC1=O (stereo unspecified),,inactive

Structure (SMILES),"activity, negative = inhibition",AC50
COc1ccc(NC(=O)CC2C(=O)N(c3cccc(OC)c3)C(=O)N2C2CCCCC2)cc1 (stereo unspecified),,8.91 µM (active)
COc1cc(C(=O)Nc2cc(C(F)(F)F)ccc2Cl)cc(OC)c1OC,,15.8 µM (active)
Cc1ccc(C(=O)Nc2ccc(N3CCOCC3)nc2)cc1,,inactive
Cc1cccc(OC(=O)CN2C(=O)C3C4CCC(C4)C3C2=O)c1C (stereo unspecified),,14.1 µM (active)
CCCCOc1cc(C(=O)NCCN(CC)CC)c2ccccc2n1,,inactive
O=C(O)CNC(=O)c1ccccc1O,-5.63% [at 11.4 µM] (inactive),
CCOC(=O)CCc1c(C)nc2ncnn2c1C,,inactive
CCn1cc(C(=O)O)c(=O)c2cc(F)c(N3CCNCC3)nc21,,inactive
Cc1ccc(C(=O)COC(=O)c2ccc3c(c2)C(=O)N(c2cccc4ncccc24)C3=O)cc1C,,1.26 µM (active)
Cn1cc(-c2nc3cnc(N4CCNCC4)nc3n(CCc3ccccc3)c2=O)c2ccccc21,,12.6 µM (active)
c1ccc2c3c([nH]c2c1)[C@@H]1[C@H]2CC[C@H]([C@H]4CCCN[C@H]42)N1CC3,-11.2% [at 25.6 µM] (inactive),
CN(Cc1ccco1)c1ncncc1-c1cccc(C#N)c1,,7.94 µM (active)
Cc1ccc(CSc2nnc3c(n2)OC2(Nc4ccccc4-3)C(=O)Nc3ccc(F)cc32)cc1 (stereo unspecified),-12.4% [at 2.29 µM] (inactive),
Cc1cc(C(C)(C)C)cc(CNC2CCCCC2)c1O,-20.7% [at 11.4 µM] (inactive),
C/C(=N\N1CCN(C2c3ccccc3-c3ccccc32)CC1)c1cccnc1,,2.82 µM (active)
Clc1cccc(Cl)c1NC1=NCCN1,,inactive
COc1ccccc1CCn1c(=O)c(-c2cc(F)cc(F)c2)nc2cncnc21,,0.398 µM (active)
CC1=C(C(N)=O)C(c2cccs2)n2nc(-c3cccc(Cl)c3)nc2N1 (stereo unspecified),,12.6 µM (active)
O=C(c1ccncc1)N1CCC2(CC1)CCN(c1ccccc1)CC2,,inactive
N#Cc1ccc(OC(=O)c2ccc(N=C(N)N)cc2)cc1,-10.9% [at 11.4 µM] (inactive),
CC(=O)Nc1ccc(-c2cc(C(=O)O)c3cc4ccccc4cc3n2)cc1,-8.77% [at 11.4 µM] (inactive),
C[C@@]12CC3CC(N)(C1)C[C@@](C)(C3)C2,5.36% [at 25.6 µM] (inactive),
N[C@H](CCC(=O)N[C@H](CSN=O)C(=O)NCC(=O)O)C(=O)O,,inactive
COC(=O)NCC(c1cccnc1)N1CCN(c2ccccc2OC)CC1 (stereo unspecified),,12.6 µM (active)
